Reference: PubChem BioAssay AID1508601 (ICCB-Longwood Screening Facility, Harvard Medical School, 2020)
Among all 5,700 compounds or so, about 85 (1%) were called active. Rule as the data show it: active = p53-positive nuclei above about 36% (passing the limit was not always enough); inactive = the rest. Shown is part of a subset that was picked to be rich in actives.

How the values were obtained:
[1] = p53 stabilisation in HPV-positive human cells, imaging, p53-positive nuclei imaging, 24 h, 48 h (AID 1508601); details: 24/48 h
[2] = biological target: Cellular tumor antigen p53 (Homo sapiens) (UniProt P04637); experiment: as above; details: 24/48 h, stronger effect = higher value
[3] = measured here: cell number at 24 h, Library stock concentration: 80 uM
[4] = measured here: cell number at 24 h, Library stock concentration: 400 uM
[5] = measured here: cell number at 24 h, Library stock concentration: 2 mM
[6] = measured here: cell number at 24 h, Library stock concentration: 3.33 mM
[7] = measured here: cell number at 24 h, Library stock concentration: 10 mM
[8] = measured here: cell number at 48 h, Library stock concentration: 80 uM
[9] = measured here: cell number at 48 h, Library stock concentration: 400 uM
[10] = measured here: cell number at 48 h, Library stock concentration: 2 mM
[11] = measured here: cell number at 48 h, Library stock concentration: 3.33 mM
[12] = measured here: cell number at 48 h, Library stock concentration: 10 mM
[13] = Library stock concentration: 80 uM
[14] = Library stock concentration: 400 uM
[15] = Library stock concentration: 2 mM
[16] = Library stock concentration: 3.33 mM
[17] = Library stock concentration: 10 mM
[18] = measured here: p53 positive nuclei at 24 h, Library stock concentration: 80 uM
[19] = measured here: p53 positive nuclei at 24 h, Library stock concentration: 400 uM
[20] = measured here: p53 positive nuclei at 24 h, Library stock concentration: 2 mM
[21] = measured here: p53 positive nuclei at 24 h, Library stock concentration: 3.33 mM
[22] = measured here: p53 positive nuclei at 24 h, Library stock concentration: 10 mM
[23] = measured here: cell number at 24 h, concentration not given here
[24] = measured here: cell number at 48 h, concentration not given here
[25] = measured here: p53 positive nuclei at 24 h, concentration not given here

Chain of Cellular tumor antigen p53 (Homo sapiens) (P04637 whole entry, looked up): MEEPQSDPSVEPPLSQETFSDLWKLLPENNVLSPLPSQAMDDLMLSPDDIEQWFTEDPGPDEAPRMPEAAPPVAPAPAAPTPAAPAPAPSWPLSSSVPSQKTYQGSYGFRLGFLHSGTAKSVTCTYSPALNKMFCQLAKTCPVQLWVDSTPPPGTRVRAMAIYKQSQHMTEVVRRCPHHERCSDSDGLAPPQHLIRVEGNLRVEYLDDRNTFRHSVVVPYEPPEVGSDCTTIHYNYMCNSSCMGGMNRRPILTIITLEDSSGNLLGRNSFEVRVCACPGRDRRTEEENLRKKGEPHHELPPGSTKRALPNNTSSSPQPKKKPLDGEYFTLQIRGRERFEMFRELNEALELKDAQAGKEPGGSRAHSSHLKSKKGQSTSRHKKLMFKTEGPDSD

## CC(C)C1C(=O)NC(CCCN=C(N)N)C(=O)NCC(=O)NC(CC(=O)O)C(=O)NC(Cc2ccccc2)C(=O)N1C (centres undefined)
[1]; [3]
  nuclei count, normalised: 104%
[1]; [4]
  nuclei count, normalised: 96.6%
[1]; [5]
  nuclei count, normalised: 88.2%
[1]; [6]
  nuclei count, normalised: 88.5%
[1]; [7]
  nuclei count, normalised: 51.2%
[1]; [8]
  nuclei count, normalised: 94.6%
[1]; [9]
  nuclei count, normalised: 89.6%
[1]; [10]
  nuclei count, normalised: 76.5%
[1]; [11]
  nuclei count, normalised: 85.4%
[1]; [12]
  nuclei count, normalised: 34.6%
[2]; [13]
  p53-positive nuclei, normalised: 0.242% (inactive)
[2]; [14]
  p53-positive nuclei, normalised: 0.104% (inactive)
[2]; [15]
  p53-positive nuclei, normalised: -0.113% (inactive)
[2]; [16]
  p53-positive nuclei, normalised: -0.0271% (inactive)
[2]; [17]
  p53-positive nuclei, normalised: -0.0215% (inactive)
[2]; [18]
  p53-positive nuclei, normalised: 0.00102%
[2]; [19]
  p53-positive nuclei, normalised: -0.0368%
[2]; [20]
  p53-positive nuclei, normalised: -0.0914%
[2]; [21]
  p53-positive nuclei, normalised: -0.218%
[2]; [22]
  p53-positive nuclei, normalised: -0.22%

## CC(CCC(=O)O)C1CC[C@H]2[C@@H]3C(O)C[C@@H]4CC(O)CC[C@]4(C)[C@@H]3CC[C@]12C (some centres undefined)
[1]; [3]
  nuclei count, normalised: 103%
[1]; [4]
  nuclei count, normalised: 104%
[1]; [5]
  nuclei count, normalised: 103%
[1]; [7]
  nuclei count, normalised: 105%
[1]; [8]
  nuclei count, normalised: 101%
[1]; [9]
  nuclei count, normalised: 101%
[1]; [10]
  nuclei count, normalised: 100%
[1]; [12]
  nuclei count, normalised: 106%
[2]; [13]
  p53-positive nuclei, normalised: 0.0117% (inactive)
[2]; [14]
  p53-positive nuclei, normalised: -0.178% (inactive)
[2]; [15]
  p53-positive nuclei, normalised: 0.0148% (inactive)
[2]; [17]
  p53-positive nuclei, normalised: -0.147% (inactive)
[2]; [18]
  p53-positive nuclei, normalised: 0.00498%
[2]; [19]
  p53-positive nuclei, normalised: -0.109%
[2]; [20]
  p53-positive nuclei, normalised: -0.106%
[2]; [22]
  p53-positive nuclei, normalised: -0.11%

## O=C(C=Cc1ccc(CN(CCO)CCc2c[nH]c3ccccc23)cc1)NO
[1]; [6]
  nuclei count, normalised: 37.8%
[1]; [11]
  nuclei count, normalised: 20.4%
[2]; [16]
  p53-positive nuclei, normalised: 113% (active)
[2]; [21]
  p53-positive nuclei, normalised: 94.4%

## OCc1c[nH]c2ccccc12
[1]; [3]
  nuclei count, normalised: 116%
[1]; [4]
  nuclei count, normalised: 113%
[1]; [5]
  nuclei count, normalised: 124%
[1]; [6]
  nuclei count, normalised: 121%
[1]; [7]
  nuclei count, normalised: 113%
[1]; [8]
  nuclei count, normalised: 111%
[1]; [9]
  nuclei count, normalised: 105%
[1]; [10]
  nuclei count, normalised: 115%
[1]; [11]
  nuclei count, normalised: 105%
[1]; [12]
  nuclei count, normalised: 106%
[2]; [13]
  p53-positive nuclei, normalised: -0.0881% (inactive)
[2]; [14]
  p53-positive nuclei, normalised: 0.33% (inactive)
[2]; [15]
  p53-positive nuclei, normalised: 0.0198% (inactive)
[2]; [16]
  p53-positive nuclei, normalised: -0.0843% (inactive)
[2]; [17]
  p53-positive nuclei, normalised: -0.042% (inactive)
[2]; [18]
  p53-positive nuclei, normalised: -0.0144%
[2]; [19]
  p53-positive nuclei, normalised: 0.188%
[2]; [20]
  p53-positive nuclei, normalised: 0.151%
[2]; [21]
  p53-positive nuclei, normalised: -0.374%
[2]; [22]
  p53-positive nuclei, normalised: 0.0508%

## O=C(O)CCCc1c[nH]c2ccccc12
[1]; [6]
  nuclei count, normalised: 110%
[1]; [11]
  nuclei count, normalised: 101%
[2]; [16]
  p53-positive nuclei, normalised: -0.0398% (inactive)
[2]; [21]
  p53-positive nuclei, normalised: 2.53%

## CCc1cc2c(cc1CC)CC(NCC(O)c1ccc(O)c3[nH]c(=O)ccc13)C2 (centres undefined)
[1]; [6]
  nuclei count, normalised: 112%
[1]; [11]
  nuclei count, normalised: 110%
[2]; [16]
  p53-positive nuclei, normalised: -0.298% (inactive)
[2]; [21]
  p53-positive nuclei, normalised: -0.54%

## CCCCC[C@H](O)/C=C/[C@H]1[C@H](O)CC(=O)[C@@H]1C/C=C\CCCC(=O)OC
[1]; [23]
  nuclei count, normalised: 111%
[1]; [24]
  nuclei count, normalised: 106%
[2]; concentration not given here
  p53-positive nuclei, normalised: -0.0657% (inactive)
[2]; [25]
  p53-positive nuclei, normalised: 0.249%

## CCC(CC)(NC(=O)C(C)C)C(=O)NC(CCCN=C(N)N)C(=O)NC1(C(=O)NC(c2ccc(F)cc2)c2ccc(F)cc2)CCCC1 (centres undefined)
[1]; [6]
  nuclei count, normalised: 107%
[1]; [11]
  nuclei count, normalised: 102%
[2]; [16]
  p53-positive nuclei, normalised: -0.0557% (inactive)
[2]; [21]
  p53-positive nuclei, normalised: -0.115%

## c1ccc(-c2nc3c(cnn3C3CCCCC3)[nH]2)c(Cn2cccn2)c1
[1]; [23]
  nuclei count, normalised: 106%
[1]; [24]
  nuclei count, normalised: 110%
[2]; concentration not given here
  p53-positive nuclei, normalised: -0.0852% (inactive)
[2]; [25]
  p53-positive nuclei, normalised: 0.144%

## CC(/C=C/C(=O)NO)=C\[C@@H](C)C(=O)c1ccc(N(C)C)cc1
[1]; [23]
  nuclei count, normalised: 53.4%
[1]; [24]
  nuclei count, normalised: 27.6%
[2]; concentration not given here
  p53-positive nuclei, normalised: 55.3% (active)
[2]; [25]
  p53-positive nuclei, normalised: 61.3%
